Test [1] deals with Ribosomal protein S6 kinase alpha-6 (Homo sapiens) (UniProt Q9UK32). Particulars: at 1 µM.
Test [2] has as its target T1, Serine/threonine-protein kinase Sgk1 (Homo sapiens) (UniProt O00141).
T1 sequence (whole entry): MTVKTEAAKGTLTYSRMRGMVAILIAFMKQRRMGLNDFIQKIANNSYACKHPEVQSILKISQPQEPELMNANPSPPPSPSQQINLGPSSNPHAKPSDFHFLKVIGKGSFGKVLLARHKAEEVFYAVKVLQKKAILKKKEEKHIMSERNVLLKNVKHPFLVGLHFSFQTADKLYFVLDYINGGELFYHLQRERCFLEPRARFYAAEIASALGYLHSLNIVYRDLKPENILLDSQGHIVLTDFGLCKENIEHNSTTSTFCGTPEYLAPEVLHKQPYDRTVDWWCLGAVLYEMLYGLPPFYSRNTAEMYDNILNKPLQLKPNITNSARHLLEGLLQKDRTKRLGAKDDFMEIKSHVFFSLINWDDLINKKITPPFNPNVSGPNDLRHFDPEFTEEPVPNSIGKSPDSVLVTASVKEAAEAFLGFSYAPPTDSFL
Particulars: at 0.1 µM.

The target in test [3] is T1, Serine/threonine-protein kinase Sgk1 (Homo sapiens). Particulars: at 1 µM.
For test [4], the target named is T2, Serine/threonine-protein kinase Sgk2 (Homo sapiens) (UniProt Q9HBY8).
T2 sequence (whole entry): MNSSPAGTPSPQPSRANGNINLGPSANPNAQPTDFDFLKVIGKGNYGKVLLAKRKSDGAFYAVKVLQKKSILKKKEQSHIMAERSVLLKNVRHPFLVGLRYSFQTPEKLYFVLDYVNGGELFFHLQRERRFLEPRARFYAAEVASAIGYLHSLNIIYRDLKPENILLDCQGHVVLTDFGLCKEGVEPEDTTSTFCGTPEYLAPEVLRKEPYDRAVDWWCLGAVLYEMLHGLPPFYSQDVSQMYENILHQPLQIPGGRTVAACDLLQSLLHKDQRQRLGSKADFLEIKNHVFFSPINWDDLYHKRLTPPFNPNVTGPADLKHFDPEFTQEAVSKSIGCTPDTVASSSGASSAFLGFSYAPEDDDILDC
Particulars: at 0.1 µM.

The target in test [5] is T2, Serine/threonine-protein kinase Sgk2 (Homo sapiens). Particulars: at 1 µM.
In test [6] the target is T3, Serine/threonine-protein kinase Sgk3 (Homo sapiens) (UniProt Q96BR1).
T3 sequence (whole entry): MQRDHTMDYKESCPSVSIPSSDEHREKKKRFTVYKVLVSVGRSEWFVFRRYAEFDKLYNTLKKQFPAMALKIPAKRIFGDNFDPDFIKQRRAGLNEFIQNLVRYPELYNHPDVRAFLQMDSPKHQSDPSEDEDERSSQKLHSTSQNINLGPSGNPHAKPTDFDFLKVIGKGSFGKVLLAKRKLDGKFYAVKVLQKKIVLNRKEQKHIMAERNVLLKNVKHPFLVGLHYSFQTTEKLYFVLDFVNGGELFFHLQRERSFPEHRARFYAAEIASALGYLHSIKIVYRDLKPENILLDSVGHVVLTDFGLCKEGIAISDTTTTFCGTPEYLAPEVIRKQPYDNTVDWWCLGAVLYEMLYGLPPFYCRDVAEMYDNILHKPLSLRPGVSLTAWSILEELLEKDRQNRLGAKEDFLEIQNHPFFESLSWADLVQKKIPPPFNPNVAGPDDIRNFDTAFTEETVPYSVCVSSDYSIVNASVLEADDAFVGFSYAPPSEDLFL
Particulars: at 0.1 µM.

Test [7] addresses T3, Serine/threonine-protein kinase Sgk3 (Homo sapiens). Particulars: at 1 µM.
Test [8] concerns the target 5'-AMP-activated protein kinase catalytic subunit alpha-1 (Homo sapiens) (UniProt Q13131). Particulars: at 0.1 µM.
The target is the same in test [9]. Particulars: at 1 µM.
Test [10] has as its target 5'-AMP-activated protein kinase catalytic subunit alpha-2 (Homo sapiens) (UniProt P54646). Particulars: at 0.1 µM.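 Note: mean inhibition measured on the AMPK complex of alpha2, beta1 and gamma1 subunits.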

Chain of 5'-AMP-activated protein kinase catalytic subunit alpha-1 (Homo sapiens) (Q13131 whole entry, looked up): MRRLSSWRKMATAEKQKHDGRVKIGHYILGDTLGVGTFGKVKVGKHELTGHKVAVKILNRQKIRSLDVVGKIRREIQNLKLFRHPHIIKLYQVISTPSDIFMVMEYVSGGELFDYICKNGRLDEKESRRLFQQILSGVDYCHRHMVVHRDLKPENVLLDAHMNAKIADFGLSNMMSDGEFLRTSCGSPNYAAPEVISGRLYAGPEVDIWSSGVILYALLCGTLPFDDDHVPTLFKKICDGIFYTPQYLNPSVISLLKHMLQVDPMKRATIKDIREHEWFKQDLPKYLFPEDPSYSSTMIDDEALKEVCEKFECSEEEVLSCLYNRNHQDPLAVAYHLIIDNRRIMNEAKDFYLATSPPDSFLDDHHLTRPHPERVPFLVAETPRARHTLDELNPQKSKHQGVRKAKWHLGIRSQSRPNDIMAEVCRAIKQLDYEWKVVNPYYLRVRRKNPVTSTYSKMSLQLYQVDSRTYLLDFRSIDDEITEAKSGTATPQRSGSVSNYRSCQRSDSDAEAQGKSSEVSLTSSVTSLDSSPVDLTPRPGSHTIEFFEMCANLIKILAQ
Chain of Ribosomal protein S6 kinase alpha-6 (Homo sapiens) (Q9UK32 whole entry): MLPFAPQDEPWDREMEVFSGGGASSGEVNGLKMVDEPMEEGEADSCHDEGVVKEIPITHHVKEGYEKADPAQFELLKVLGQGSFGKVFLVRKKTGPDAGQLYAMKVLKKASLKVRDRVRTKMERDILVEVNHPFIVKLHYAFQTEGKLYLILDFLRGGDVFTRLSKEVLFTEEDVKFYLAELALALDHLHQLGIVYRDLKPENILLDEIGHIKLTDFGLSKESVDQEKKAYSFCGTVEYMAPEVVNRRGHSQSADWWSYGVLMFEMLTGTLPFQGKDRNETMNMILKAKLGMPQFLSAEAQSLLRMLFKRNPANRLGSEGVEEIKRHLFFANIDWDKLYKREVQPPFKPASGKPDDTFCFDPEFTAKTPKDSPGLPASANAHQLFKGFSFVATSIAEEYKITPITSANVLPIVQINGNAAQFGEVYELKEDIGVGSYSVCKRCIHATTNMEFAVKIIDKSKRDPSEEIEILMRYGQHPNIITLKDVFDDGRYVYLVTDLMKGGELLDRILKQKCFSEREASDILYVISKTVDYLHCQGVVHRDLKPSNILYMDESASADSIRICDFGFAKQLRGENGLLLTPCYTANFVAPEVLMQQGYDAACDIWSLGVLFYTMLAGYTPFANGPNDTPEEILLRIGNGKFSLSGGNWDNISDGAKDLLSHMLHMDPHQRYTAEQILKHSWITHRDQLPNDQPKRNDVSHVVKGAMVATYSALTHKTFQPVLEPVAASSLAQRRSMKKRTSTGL
Chain of 5'-AMP-activated protein kinase catalytic subunit alpha-2 (Homo sapiens) (P54646 whole entry, looked up): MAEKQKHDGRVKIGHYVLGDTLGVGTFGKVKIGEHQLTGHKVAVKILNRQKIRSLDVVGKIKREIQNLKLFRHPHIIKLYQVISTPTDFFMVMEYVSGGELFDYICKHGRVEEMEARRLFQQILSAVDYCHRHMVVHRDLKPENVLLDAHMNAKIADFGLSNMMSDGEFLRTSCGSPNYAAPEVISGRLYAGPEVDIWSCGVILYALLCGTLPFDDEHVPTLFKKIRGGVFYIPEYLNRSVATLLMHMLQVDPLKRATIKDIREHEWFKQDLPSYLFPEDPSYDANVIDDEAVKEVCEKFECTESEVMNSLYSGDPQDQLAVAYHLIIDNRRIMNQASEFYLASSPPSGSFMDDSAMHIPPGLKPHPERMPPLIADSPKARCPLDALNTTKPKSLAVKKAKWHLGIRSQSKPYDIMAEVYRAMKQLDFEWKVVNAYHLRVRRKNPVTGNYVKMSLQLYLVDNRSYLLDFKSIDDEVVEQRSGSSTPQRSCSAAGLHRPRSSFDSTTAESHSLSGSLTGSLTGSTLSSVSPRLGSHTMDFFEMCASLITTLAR

For the molecule `CN1CCC(n2cnc(-c3ccc(F)cc3)c2-c2ccnc(NCCO)n2)CC1`, the inhibition in test [1] turned out to be 1.96%; in test [2], 3.61%; in test [3], 6.71%; in [4], 0.04%; in test [5], 5.93%; in test [6], 5.14%. Further, the inhibition in test [7] was 3.95%; in test [8] it was 2.98%; in test [9], 6.22%; in test [10], 1.25%.
Regarding `O=C1Nc2ccccc2/C1=C1\CCc2cc(O)ccc21`, the inhibition in [1] is 37.6%; in test [2], 6.47%; in test [3], 19.2%; in test [4], 2.24%; in test [5], 10.2%; in test [6], 2.61%. The inhibition in test [7] worked out at 5.81%; in [8], 5.27%; in test [9], 13.4%; in test [10], 5.22%.
With `COc1cc(N2CCN(C(C)C)CC2)ccc1Nc1nc(Nc2cccc3ncccc23)c2cc[nH]c2n1`, the inhibition was 2.88% in test [1]; 1.18% in test [2]; -0.91% in test [3]; -3.32% in [4]; -0.85% in test [5]; 0.42% in test [6]. Also, the inhibition in test [7] was determined as 0.55%; in test [8] it was 0.27%; in [9] it was 0.86%; in [10], 0.57%.
Turning to `CS(=O)(=O)CCNCc1ccc(-c2ccc3ncnc(Nc4ccc(OCc5cccc(C(F)(F)F)c5)cc4)c3c2)o1`, the inhibition in test [1] amounted to 1.68%; in [2], 2.43%; in test [3], 1.63%; in test [4] it was 4.41%; in test [5], 2.6%; in test [6], 3.89%. The inhibition in test [7] stood at 2.45%; in test [8], 1.06%; in [9], 5.76%; in test [10], 6.24%.
Consider `CC(C)c1ccc(-c2cc(-c3c[nH]nc3-c3ccccn3)ccn2)cc1`, for which the inhibition was -0.11% in test [1]; 1.94% in test [2]; 0.95% in test [3]; 3.97% in test [4]; 3.85% in test [5]; 0.19% in [6]. Moreover, the inhibition in test [7] is -1.62%; in [8] it was -0.34%; in [9], -1.2%; in test [10], 0.19%.
Take `O=C(O[C@H]1CN[C@H](C#Cc2cc3ncnc(Nc4ccc(OCc5cccc(F)c5)c(Cl)c4)c3s2)C1)N1CCOCC1`: the inhibition in [1] was found to be 1.82%; in [2], 3.69%; in test [3] it was 4.68%; in test [4], 6.81%; in [5] it was 6.86%; in [6] it was 7.16%. The inhibition in [7] amounted to 6.57%; in test [8], 4.66%; in test [9] it was 4.92%; in test [10], 4.18%.
With `COc1ccc(Nc2ncc(-c3ccccc3)o2)cc1OC`, the inhibition in test [1] was 3.67%; in test [2], 1.25%; in test [3], 9.75%; in [4] it was 1.33%; in test [5], -0.37%; in [6], 0.7%. For the same molecule, the inhibition in [7] is -1.61%; in test [8], 0.83%; in test [9], 5.29%; in [10], -0.43%.
`CNC(=O)c1cncc(/C=C/c2ccccc2C)c1`: the inhibition in [1] was 0.63%; in [2] it was 3.1%; in [3], 5.48%; in [4], 2.67%; in test [5] it was 0.66%; in [6] it was 1.58%. The inhibition in [7] came to 4.02%; in test [8] it was 3.16%; in test [9], 7.91%; in [10], 2.05%.
As for `Fc1cccc(COc2ccc(Nc3ncncc3C#Cc3ccccc3)cc2Cl)c1`, the inhibition came to 1.91% in test [1]; 3.17% in test [2]; 7.69% in test [3]; 5.33% in [4]; 8.63% in test [5]; 5.19% in test [6]. Further, the inhibition was 7.34% in [7], 3.44% in test [8], 7.14% in test [9] and 1.38% in test [10].
Consider `CNC(=O)c1ncccc1Nc1nc(Nc2cc3c(cc2OC)CCCN3C(=O)CN(C)C)nc2[nH]ccc12`, for which the inhibition in test [1] came out at 19.7%; in test [2] it was 2.04%; in test [3], 2.57%; in test [4], 0.57%; in test [5], 1.29%; in test [6], 4.05%. Besides, the inhibition is 4.49% in test [7], 5.47% in test [8], 6.88% in test [9] and 3.31% in [10].
On to `COc1ccc2ncn(-c3cc(O[C@H](C)c4ccccc4C(F)(F)F)c(C(N)=O)s3)c2c1`, for which the inhibition is 9.8% in [1]; 0.33% in test [2]; 0.95% in test [3]; -1.23% in test [4]; 0.53% in [5]; -0.12% in test [6]. In addition, the inhibition in [7] is 0.72%; in [8] it was -0.57%; in [9] it was 3.14%; in test [10], 0.8%.
For the molecule `CCS(=O)(=O)c1ccc(OC)c(Nc2ncc(-c3cccc(F)c3)o2)c1`, the inhibition in test [1] amounted to 6.33%; in test [2], 2.66%; in [3], 4%; in test [4] it was 0.06%; in test [5], 1.18%; in test [6] it was 3.85%. The inhibition in test [7] is 3.03%; in [8], 2.82%; in [9], 5.78%; in [10], 7.22%.

In general, inhibition refers to the relative decrease from the control value, in per cent.

The values are drawn from ChEMBL document CHEMBL1961873, “Compounds: GSK PKIS; Assays: Nanosyn kinase panel” (2012).
